Source: PubChem
Cruzain noTriton – inhibitors of Trypanosoma cruzi cruzain without detergent; P25779; Potency, µM, hits mostly inhibitors; 200,000 tested, 2.3% active; purified cruzain, Z-FR-AMC fluorescence, no detergent; note: nearly all actives have a fitted effect of over 40% in size
Target sequence (P25779 123-467 limits assumed): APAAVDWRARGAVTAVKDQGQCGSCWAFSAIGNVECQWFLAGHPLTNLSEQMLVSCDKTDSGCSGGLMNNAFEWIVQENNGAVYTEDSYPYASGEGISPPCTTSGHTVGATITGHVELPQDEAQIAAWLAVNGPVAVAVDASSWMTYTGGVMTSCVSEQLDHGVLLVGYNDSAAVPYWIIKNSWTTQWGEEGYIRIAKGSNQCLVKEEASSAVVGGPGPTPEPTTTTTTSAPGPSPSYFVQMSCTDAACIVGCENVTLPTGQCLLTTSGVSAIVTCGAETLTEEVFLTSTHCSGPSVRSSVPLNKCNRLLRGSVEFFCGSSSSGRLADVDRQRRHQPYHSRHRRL
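Detergent-free condition (0.00005% Triton X-100) in acetate buffer pH 5.5 with DTT. 1.5 nM enzyme and compound were pre-mixed 15 min, then 2 uM Z-FR-AMC substrate added; reaction progress from fluorescence change between first and third reads (60 s).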
Cruzain Triton – cruzain (T. cruzi) inhibition with detergent. 200,000 tested, 0.43% active. Potency, µM, usual class: inhibitors. purified cruzain, Z-FR-AMC fluorescence, 0.01% Triton. P25779; note: nearly all actives have a fitted effect of over 40% in size
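Enzyme 1.5 nM, Z-FR-AMC 2 uM, NaOAc 100 mM pH 5.5, DTT 5 mM, Triton X-100 0.01%; 15 min RT compound preincubation; kinetic ex360/em450, 60 s delta.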
NS1 function inh – influenza NS1 inhibition | 270,000 tested, 0.4% active | Potency, µM (highest dose often 46.1 µM); calls by dose curve; note: actives are rising curves; nearly all actives have a fitted effect of over 50% in size
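OD600 was taken as the measure of yeast growth restored by compound in an NS1-expressing S. cerevisiae strain. Cells had been washed out of glucose medium and diluted 1:100 into galactose -URA medium, pH 6.0.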
Hits are given with their value; - = inactive; ? = inconclusive; . = not tested or not shown; ! = not confirmed by another sample. The entries come from a sample that favours hits as a whole. Unless noted, calls come from the whole dose curve; as a rule, active = well fitted curve in the direction sought with a large enough effect; inconclusive = small, poorly fitted or top-dose-only effect, or another doubt; inactive = no such curve, though single readings can be large; an effect the other way counts as inactive or inconclusive.

SMILES	Cruzain noTriton	Cruzain Triton	NS1 function inh
COc1ccc(NC(=O)c2nnn(CC(=O)Nc3ccccc3OC)c2N)c(OC)c1	.	.	-
CCCCN(Cc1cc2cc(C)ccc2[nH]c1=O)C(=O)c1cccc(Cl)c1	-	-	.
CCCCC/C=C\C/C=C\C/C=C\CCCCCCC(=O)NCCc1ccc(O)c(O)c1	-	-	.
CCc1ccc(Cn2nnc(C(=O)Nc3ccc(OC)cc3OC)c2N)cc1	25µM	-	-
COCCOC(=O)C1=C(C)NC(SCC(=O)NC(C)(C)C)=C(C#N)C1c1ccco1 (stereo not given)	-	-	-
O=C(O)C[O][Sb][O]CC(=O)O	-	-	-
CSc1cc(-c2ccc(Cl)cc2)n(Cc2ccccc2)c(=O)c1C#N	25.1µM	-	-
Nc1nc(SCC(=O)NCc2ccccc2Cl)[nH]c(=O)c1NC(=O)c1ccccc1F	?	-	-
CCc1nn(CC(=O)N2CCN(c3cccc(C(F)(F)F)c3)CC2)c(=O)c2cccn12	-	-	.
Cc1c(/C=N/NC(=O)c2ccccc2O)c2ccccn2c1C(=O)c1ccc(F)cc1	25.1µM	-	?
O=C(CC(NC(=O)c1ccccc1)c1ccccc1)Nc1cccc2ccccc12 (stereo not given)	25.1µM	-	-
CCC(=O)/C=C/C1C(C)=CCCC1(C)C (stereo not given)	-	-	.
O=[N+]([O-])c1cc(-n2cnnn2)ccc1N1CCC(Cc2ccccc2)CC1	25µM	-	.
CCOc1ccc2nc(C)cc(Nc3ccccc3OCC)c2c1	-	-	.
COc1ccc(CCNC(=O)CCn2c(=O)c3ccccc3n(Cc3cc(C)ccc3C)c2=O)cc1OC	-	-	.
CNC(=O)Oc1ccc2c(c1)[C@@]1(C)CCN(C)C1N2C (stereo not given in full)	-	-	.
CCc1ccc(NC(=O)Cn2nnc(C(=O)NCc3ccc(C)cc3)c2N)cc1	20µM	-	.
CCOC(=O)c1c(NC(=O)C(=O)N/N=C(\C)c2ccc(OC)cc2)sc2c1CCCCC2	-	-	-
COc1ccc(Cl)cc1NC(=O)Nc1ccc(Br)cn1	13µM	-	-
NC(Cc1ccccc1)(C(=O)O)C(=O)O	-	-	-
COC(=O)c1c(-c2ccccc2)csc1NC(=O)CSc1ncnc2sc(C)c(C)c12	6.3µM	-	-
Nc1nc(SCC(=O)NCc2ccc(F)cc2)[nH]c(=O)c1NC(=O)c1ccc(Cl)cc1	25.1µM	-	-
Cc1ccc(NC(=O)c2oc3ccccc3c2NC(=O)C2CCCCC2)cc1	-	-	.
Cc1ccc2nc(SCC(=O)NCc3ccco3)c(C#N)cc2c1	25µM	-	-
O=C(N/N=C/c1c[nH]c2ccccc12)c1ccccc1	.	.	-
SMILES	Cruzain noTriton	Cruzain Triton	NS1 function inh
COc1cc(NC(=O)c2cc(-c3ccco3)on2)c(OC)cc1Cl	10µM	-	-
CCCn1c(=O)c(C(=O)NNS(=O)(=O)c2ccc(C)cc2)c(O)c2ccccc21	12.6µM	-	-
CN(C)C(=O)CSc1nnc([C@@H](N)Cc2ccccc2)o1	25.1µM	20µM	-
Cc1cccc2c1N(Cc1ccccc1OCCC(C)C)C(=O)C2=O	-	-	.
Cc1ccc(NC(=O)Cn2nnc(C(=O)NCc3cccs3)c2N)cc1Cl	25µM	-	-
Cc1cc(C)nc(NC(=NCCc2c[nH]c3ccccc23)NC(=O)Nc2ccc(Cl)cc2)n1	25.1µM	-	-
CCCCCCCCOC(=O)C(NC(=O)CCC(=O)Nc1ccc(S(N)(=O)=O)cc1)C(O)c1ccccc1 (stereo not given)	7.9µM	-	-
Cc1oc(-c2ccccc2Cl)nc1CS(=O)CC(=O)N1CCN(c2cccc(C(F)(F)F)c2)CC1 (stereo not given)	?	-	.
CC(C)=CCc1c2c(c3occ(-c4ccc(O)cc4)c(=O)c3c1O)C=CC(C)(C)O2	?	-	-
CC(C)Nc1ccc(Nc2ccccc2)cc1	32µM	-	.
COc1ccc(NC(=O)Cn2nnc(C(=O)NCc3cccs3)c2N)cc1Cl	.	.	-
COc1ccc2cc3cc(C(=O)N4CCN(Cc5ccc6c(c5)OCO6)CC4)oc3nc2c1	-	32µM	-
C=CCC1(O)CCOc2ccccc21 (stereo not given)	-	-	.
Cc1cc2c(C(C)C)c(O)c(O)c(C=O)c2c(O)c1-c1c(C)cc2c(C(C)C)c(O)c(O)c(C=O)c2c1O	?	25µM!	0.35µM!
CN(C)c1ccc(-c2ccc3ncnc(NC4CC4)c3c2)cc1	-	-	.
S=C(S)NCCN1CCNCC1	-	-	-
Cc1ccc2nc(SCC(=O)NCc3cccs3)c(C#N)cc2c1	10µM	-	-
COc1cccc2c1OC(=O)CC2c1ccccc1C (stereo not given)	-	-	.
COc1cc2nc(SCc3cccc(Cl)c3)n3nc(CCn4nc(C)cc4C)nc3c2cc1OC	-	-	.
COc1cc(NS(=O)(=O)c2ccc(Nc3nc(-c4cccc([N+](=O)[O-])c4)cs3)cc2)nc(OC)n1	32µM	-	-
C/C=C/C=O	-	-	.
CC(C)c1nn2c(=O)cc(COC(=O)c3ccccc3NC(=O)c3cccc(Cl)c3)nc2s1	-	-	.
O=C(c1cccc(Cl)c1)N1CCC(c2nc3c(nnn3Cc3ccc(F)cc3F)c(=O)[nH]2)CC1	?	-	.
CN1C(=O)N(C)C2=NNC=NC2(O)C1=O (stereo not given)	-	-	.
COC(=O)N/N=C/c1c(C)c(C(=O)c2ccc(F)cc2)n2ccccc12	-	-	-
SMILES	Cruzain noTriton	Cruzain Triton	NS1 function inh
COc1ccccc1NC(=O)Nc1ccc(Br)cn1	-	-	-
CCc1ccccc1NC(=O)Cn1nnc(C(=O)Nc2ccc(OC)c(OC)c2)c1N	-	-	.
COCCNC(=S)N/N=C/c1c2ccccc2cc2ccccc12	.	.	-
CC(=O)c1ccc(Nc2nc3c(S(=O)(=O)c4ccccc4)nnn3c3ccc(Cl)cc23)cc1	-	-	.
Fc1ccc(C2Nc3cccc4cccc(c34)N2)cc1	.	.	-
O=c1c2ccccc2c(-c2ccccc2)nn1-c1cc(Cl)ccc1[N+](=O)[O-]	?	-	-
COc1ccc(CNC(=O)Cn2nnc(-c3ccc(NC(=O)C4CCCCC4)cc3)n2)cc1	10µM	-	-
C=CC(C)(O)CC1[C@@]2(C)CCCC(C)(C)C2CC[C@]1(C)O (stereo not given in full)	?	-	.
O=[N+]([O-])c1cccc(-c2csc(Nc3ccccc3)n2)c1	.	.	-
NC(=S)N/N=C\c1c[nH]c2ccccc12	0.32µM	0.71µM	-
O=C(CC(C(=O)O)c1ccccc1)Nc1cccc2ccccc12 (stereo not given)	-	-	-
O=C1C(C=NCc2ccncc2)=C(O)c2ccccc21	-	-	-
Cc1ccc(-n2nc(CO)c(C(=O)NC(C)c3ccccc3)n2)cc1C (stereo not given)	-	-	.
c1coc(C2Nc3cccc4cccc(c34)N2)c1	7.9µM	-	-
Cc1ccc2nc(SCC(=O)NCc3ccco3)c(C)cc2c1	.	.	-
COc1cccc(Nc2ncc3nc(-c4cn(C)c5ccccc45)c(=O)n(CCC#N)c3n2)c1	-	-	.
Cc1c(Cl)cccc1NC(=O)C(=O)NCC(c1cccnc1)N1CCN(c2ccccc2)CC1 (stereo not given)	?	-	.
